Screens deposited in PubChem BioAssay by National Center for Advancing Translational Sciences (NCATS).
Pf growth 48h – P. falciparum growth inhibition at 48 hours (one generation); P. falciparum luciferase growth in erythrocytes, 48 h; Potency, µM (doses to about 28.7 µM), actives largely listed as inhibitors; actives 5.9% (n = 310,000)
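A one-generation exposure of luciferase-tagged malaria parasites in RPMI 1640/Albumax erythrocyte culture, 37 C and 5% CO2. Inhibition is inferred from decreased luminescence after adding detection reagent.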
HCV inhibitor – blocks hepatitis C virus; Huh7.5.1 HCVcc-Cre infection, luciferase reporter, 44 h; Potency, µM (top dose mostly 41.8 µM), actives largely listed as inhibitors; actives 3.4% (n = 340,000)
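A cell-based infection assay in which seeded cells (1,000 per well) receive test compound after 4 h, are inoculated with HCVcc-Cre at approximately 0.5 moi, and are incubated 44 h before luminescence detection.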
Pf growth 96h – inhibits malaria parasite growth, 96 h; actives 6.9% (n = 320,000); AID 504834; Potency, µM (highest dose often 28.7 µM), usual class: inhibitors; P. falciparum luciferase reporter growth, 96 h
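Readout is luminescence from an integrated firefly luciferase in P. falciparum. Red cells, 2% hematocrit and 0.05% parasitemia final, were cultured with compound through two parasite generations (96 hours) at 37 C, 5% CO2.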
SARS PLP yeast – SARS-CoV PLP inhibition in yeast; S. cerevisiae expressing SARS-CoV PLpro, growth rescue; Potency, µM (top dose mostly 32.9 µM), hits mostly activators; actives 0.19% (n = 330,000); calls by dose curve; also: nearly all actives have a fitted effect of over 55% in size
NS1 inh – blocks influenza NS1 protein function | Potency, µM (top dose mostly 46.1 µM) | actives 0.4% (n = 270,000); calls by dose curve; also: actives are rising curves; nearly all actives have a fitted effect of over 50% in size
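OD600 was taken as the measure of yeast growth restored by compound in an NS1-expressing S. cerevisiae strain. Cells had been washed out of glucose medium and diluted 1:100 into galactose -URA medium, pH 6.0.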
AMA1 RON2 block – inhibitors of Plasmodium falciparum AMA1-RON2 interaction; AID 720542; actives 0.2% (n = 360,000); Potency, µM (highest dose often 58.2 µM), actives largely listed as inhibitors; AlphaScreen AMA1-biotinylated RON2 peptide binding; also: nearly all actives have a fitted effect of over 45% in size
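AMA1 (3D7) with his tag at 25 nM final met compounds first, then biotinylated RON2 peptide at 25 nM; detection used donor plus acceptor beads, 10 µg/mL apiece, read by AlphaScreen after 30 min at room temperature.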
A number is an active result; - = inactive; ? = inconclusive; . = not tested or not shown; [ ] = another dose, or the depositor's remark. Most compounds without a hit are left out; they make up all but 12% or so of the library. Unless noted, calls follow the shape of the dose curve; as a rule, active = well fitted curve in the direction sought with a large enough effect; inconclusive = small, poorly fitted or top-dose-only effect, or another doubt; inactive = no such curve, though single readings can be large; an effect the other way counts as inactive or inconclusive.

SMILES	Pf growth 48h	HCV inhibitor	Pf growth 96h	SARS PLP yeast	NS1 inh	AMA1 RON2 block
c1ccc(-n2nnnc2SCCCSc2nc3ccccc3s2)cc1	.	?	4.15µM	-	-	-
COc1cccc(/C=N/NC(=S)NC2CC3CCC2C3)c1OC (stereo not given)	6.57µM	-	4.65µM	-	-	-
CCOC(=O)c1c(S(=O)(=O)NCC(=O)Nc2ccccc2F)c(C)n(C)c1C	-	-	?	-	-	-
O=C(C[n+]1ccccc1)N/N=C/c1ccc(Br)cc1	10.4µM	-	2.94µM	-	.	-
OC1(c2ccc(Cl)cc2)CN(c2ccccc2)C2=[N+]1CCS2 (stereo not given)	?	13µM	?	-	.	-
COc1ccc(CC(=O)N2CCC(Nc3nc4ccccc4n3Cc3ccc(F)cc3)CC2)cc1	4.1µM	?	9.3µM	-	-	-
c1ccc(-c2nnc(N3CCN(c4ccccn4)CC3)c3ccccc23)cc1	7.38µM	14.1µM	.	-	-	-
CC(c1ccncc1)C(C)c1ccncc1 (stereo not given)	?	-	?	-	.	-
CCN1C(=O)S/C(=C/c2cn(C)c3ccccc23)C1=O	-	-	?	-	-	-
Oc1ccc(Cl)cc1Cc1cc(Cl)cc(Cc2cc(Cl)ccc2O)c1O	.	.	.	.	-	.
CC1(C)Cc2cccc(OCC(=O)Nc3ccccc3F)c2O1	-	-[8.37 µM]	-	-	.	-
Cc1ncn(-c2ccccc2O)c1C	.	.	.	.	-	.
COc1ccc(NC(=O)CSc2nnc(-c3cc(C)[nH]n3)n2N)cc1	-	-	?	-	-	-
CC(C)N=C(NC#N)SCc1ccc(Br)cc1	?	-	13.1µM	-	-	-
O=C(COC(=O)CCc1c[nH]c2ccccc12)NCc1ccc2c(c1)OCO2	-	-	-	-	-	-
Cc1ccc2oc(C(=O)N(Cc3ccc(N(C)C)cc3)CC3CCCO3)c(C)c2c1 (stereo not given)	-	-	-	-	-	18µM
CCOC(=O)C1=C(N)OC2=C(C(=O)CCC2)C12C(=O)N(C)c1ccccc12 (stereo not given)	-	-	-	-	-	-
O=C(Nc1ccc(S(=O)(=O)NC2=NCCCCC2)cc1)c1cccc(S(=O)(=O)N2CCOCC2)c1	.	-	.	-	.	-
Cc1ccc(NC(=O)c2ccc3c(=O)n4c(nc3c2)CCCCC4)cc1F	-	10µM	?	-	-	-
CCCCCCCSc1ncnc2[nH]ncc12	.	-	.	.	.	-
CC(C)(C)c1ccc(C(=O)NCC2CCCN2S(=O)(=O)c2ccccc2)cc1 (stereo not given)	9.3µM	?	13µM	-	.	-
CC(=O)N(c1nc(CCl)cs1)c1cccc(C)c1C	-[1.15 µM]	-	-	-	-	-
Cc1cc(OCC(=O)Nc2ccc(CN3CCOCC3)cc2)c2c(C)c(C)c(=O)oc2c1	?	11µM	?	-	-	-
CCCC(C(=O)Nc1cccc(S(=O)(=O)N2CCCC2)c1)c1ccccc1 (stereo not given)	?	?	10.4µM	.	.	-
Clc1ccccc1-c1nn2c(-c3ccncc3)nnc2s1	10.4µM	?	?	-	-	-
SMILES	Pf growth 48h	HCV inhibitor	Pf growth 96h	SARS PLP yeast	NS1 inh	AMA1 RON2 block
Cc1ccc2oc(C(=O)NCCC3CCCCO3)c(C)c2c1 (stereo not given)	-	-	?	-	-	-
CCOc1ccccc1NC(=O)CC(O)(C(F)(F)F)C(F)(F)F	-	-	-	-	-	?
Cc1[nH]c(=S)[nH]c(=O)c1Cc1c(O)ccc2ccccc12	.	-	.	.	.	-
Nc1nc(Nc2ccc(Cl)cc2)c(NC=O)c(=O)[nH]1	.	-	.	.	.	-
COc1ccc(CNC(=O)c2cccc(N(C)C)c2)cc1	-	-	1.9µM	-	-	-
CCCC(=O)C1=C(O)C(C(=O)OC)C(C)(C)CC1=NCc1ccccc1 (stereo not given)	?	-	7.4µM	-	-	-
CCC(=O)NC(c1cccs1)c1cc([N+](=O)[O-])c2cccnc2c1OC (stereo not given)	-	.	-	-	.	.
CCOc1cc(C2CC(=O)c3c(ccc4ccccc34)N2)ccc1O (stereo not given)	-	-	1µM	-	-	-
CC(C)C[C@H]1CNC(=S)N1CC1CCCN1C[C@H](Cc1ccc(O)cc1)N1C[C@H](Cc2ccccc2)N(CC2CCCCC2)C1=S (stereo not given in full)	.	11µM	.	.	.	-
O=C(NN1CCCCC1)c1cccc2ccccc12	-	-	-	-	-	-
CC1(C)CCC/C(=C\c2ccccc2)C1=O	-	-	-	-	.	-
Cc1ccc(S(=O)(=O)N2CCCCC2)cc1NC(=O)c1cc2ccccc2o1	?	22µM	?	-	.	-
O=C(O)c1cc(O)c2c(c1)[C@@H]([C@H]1c3cc(C(=O)O)cc(O)c3C(=O)c3c(O[C@@H]4O[C@H](CO)[C@@H](O)[C@H](O)[C@H]4O)cccc31)c1cccc(O[C@@H]3O[C@H](CO)[C@@H](O)[C@H](O)[C@H]3O)c1C2=O	.	-	.	-	.	1.4µM
C[C@]12C[C@H](O)C3[C@@H](CCC4=CC(=O)CC[C@@]43C)[C@@H]1CC[C@@H]2C(=O)CO (stereo not given in full)	.	.	.	.	-	.
CCOc1cc(NC(=S)NCc2ccccc2)c(OCC)cc1NC(=O)C(C)C	-	-	?	-	?	-
CCCCN(CC(=O)NCc1ccc(F)cc1)C(=O)c1ccco1	-	-	-	-	-	-
O=C(NCc1csc(-c2ccccc2)n1)c1cc(F)cc2c1OCOC2	-	-	-	-	-	-
Fc1ccc(Cn2ccc(-c3cnc(-c4ccccc4)s3)n2)cc1	.	10µM	-	-	-	-
COC(=O)/C=C1/S/C(=N/NC(=O)c2ccc(Cl)cc2Cl)NC1=O	-	-	-	-	-	-
CCN(CC)S(=O)(=O)c1ccc(OC)c(NC(=O)COc2ccc3c(C)cc(=O)oc3c2)c1	?	?	2.6µM	-	-	-
O=C(Nc1ccc(S(=O)(=O)Nc2nccs2)cc1)c1c(F)c(F)c(F)c(F)c1F	-	?	3.7µM	-	-	-
CC(C)n1c(=O)nc(-c2ccccc2)c2cc3c(cc21)OCO3	.	.	.	.	.	-
N#Cc1cn(N2CCCCC2)c(=O)[nH]c1=O	.	-	-	-	-	-
CCOc1ccccc1NC(=O)CCN(c1ccc(C)cc1)S(=O)(=O)c1ccccc1	?	?	12µM	-	-	-
CCc1cc(=O)oc2c3c(cc(OCC(=O)NCc4ccncc4)c12)OC(C)(C)CC3	10µM	?	?	-	-	-
C=CCNc1ncnc2c1[nH]c1ccc(C)cc12	?	?	?	-	-	-
COC(=O)c1ccc(NC(=O)CSc2nnc(COc3ccc4c(c3)CCCC4)o2)cc1	-	-	1.9µM	-	-	-
COc1cccc(NC(=O)CSc2nc3ccccc3c(=O)n2C)c1	12µM	22µM	?	-	-	-
C=CC[C@H](CC(=O)N(CCO)Cc1ccccc1)C(=O)NC[C@@H](OC(=O)[C@@H](CC=C)Cc1ccc(F)cc1)c1ccccc1	.	7.9µM	.	-	.	-
CSc1c(CC(=O)Nc2ccccc2)n(C)c2ccccc12	10.4µM	?	?	-	-	-
